Several values for one entry are separate records, joined by “and”; a condition that tells them apart may be missing. Equal values may be shown once. The source holds several records for some structures; these can differ, active in one and inactive in another. Activity calls are given as the source filed them. How the source made its calls: active means hit-call score of the fitted dose curve at least 0.9, where 1 is the maximum; inactive means score below 0.9.
Columns and labels:
[1] = APR_HepG2_NuclearSize_72hr: Apredica 72-hour HepG2 Assay for Nuclear Size (AID 2282925); settings: high-content imaging, actives raise or lower the signal
How it was run: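 Nuclear size was read by high-content imaging of Hoechst 33342 stain after formaldehyde fixation. Compounds ran 72 h on HepG2 at 0.39 to 200 uM, with final DMSO 0.5% v/v. Curves fitted both directions relative to DMSO control.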

[2] = ATG_CRE_CIS: Attagene CIS-FACTORIAL HepG2 Assay for human cAMP Responsive Element (CRE) binding protein 3 (AID 2282926); settings: HepG2 CRE cis-reporter, Attagene multiplexed mRNA; actives raise or lower the signal
How it was run: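 Endogenous transcription factor activity read via CRE-regulated reporter transcripts in transfected HepG2 cells. After 24 h exposure, RNA was reverse-transcribed, amplified, fluorescently labelled and sized by capillary electrophoresis; gain or loss fitted against DMSO.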

[3] = biological target: CCAAT/enhancer-binding protein beta (Homo sapiens) (UniProt P17676); experiment: ATG_C_EBP_CIS: Attagene CIS-FACTORIAL HepG2 Assay for human CCAAT/Enhancer Binding Protein (C/EBP) beta (AID 2282927); settings: HepG2 Attagene cis-factorial transcription factor reporter; actives raise or lower the signal
CCAAT/enhancer-binding protein beta (Homo sapiens), sequence (P17676 whole entry, looked up, the tested form may be a part): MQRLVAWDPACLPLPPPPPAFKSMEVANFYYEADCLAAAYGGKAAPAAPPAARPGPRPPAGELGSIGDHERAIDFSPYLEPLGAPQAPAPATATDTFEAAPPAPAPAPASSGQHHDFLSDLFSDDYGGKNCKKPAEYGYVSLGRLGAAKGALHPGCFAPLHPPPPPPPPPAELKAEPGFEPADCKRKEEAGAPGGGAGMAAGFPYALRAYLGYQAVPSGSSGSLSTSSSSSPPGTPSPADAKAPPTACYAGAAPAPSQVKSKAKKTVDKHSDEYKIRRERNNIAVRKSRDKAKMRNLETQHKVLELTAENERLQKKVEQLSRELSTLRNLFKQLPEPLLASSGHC
How it was run: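 Endogenous C/EBPb-driven reporter transcripts measured in transfected human HepG2 cells at 24 h via RT-PCR and capillary electrophoresis of labelled fragments. Activity fitted in both directions relative to DMSO baseline.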

[4] = ATG_CMV_CIS: Attagene CIS-FACTORIAL HepG2 Assay for human CMV (Internal Marker) (AID 2282928); settings: HepG2 CMV promoter reporter, transcription factor profiling; actives raise or lower the signal;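 further: endpoint acts as a background internal control marker rather than a target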
How it was run: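 Fluorescence intensity of RT-PCR-derived reporter fragments, resolved by capillary electrophoresis, gives the signal. HepG2 liver cells bearing transfected cis-element reporters were treated 24 h; activity in either direction was fit relative to DMSO-treated controls.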

[5] = ATG_DR4_LXR_CIS: Attagene CIS-FACTORIAL HepG2 Assay for human Liver X Receptor (LXR), DR4 submotif (AID 2282929); settings: HepG2 Attagene DR4 cis-reporter, mRNA transcription; actives raise or lower the signal
How it was run: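 Total RNA from 24 h-treated, MRTU-transfected HepG2 cells underwent reverse transcription, PCR, fluorescent primer extension and restriction digestion before capillary electrophoresis. Both increases and decreases in reporter signal were fitted against DMSO.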

[6] = biological target: Aryl hydrocarbon receptor (Homo sapiens) (UniProt P35869); experiment: ATG_Ahr_CIS: Attagene CIS-FACTORIAL HepG2 Assay for human Aryl Hydrocarbon Receptor (Ahr) (AID 2282930); settings: HepG2 AhR cis-factorial reporter transcription; actives raise or lower the signal
Aryl hydrocarbon receptor (Homo sapiens), sequence (P35869 whole entry, looked up): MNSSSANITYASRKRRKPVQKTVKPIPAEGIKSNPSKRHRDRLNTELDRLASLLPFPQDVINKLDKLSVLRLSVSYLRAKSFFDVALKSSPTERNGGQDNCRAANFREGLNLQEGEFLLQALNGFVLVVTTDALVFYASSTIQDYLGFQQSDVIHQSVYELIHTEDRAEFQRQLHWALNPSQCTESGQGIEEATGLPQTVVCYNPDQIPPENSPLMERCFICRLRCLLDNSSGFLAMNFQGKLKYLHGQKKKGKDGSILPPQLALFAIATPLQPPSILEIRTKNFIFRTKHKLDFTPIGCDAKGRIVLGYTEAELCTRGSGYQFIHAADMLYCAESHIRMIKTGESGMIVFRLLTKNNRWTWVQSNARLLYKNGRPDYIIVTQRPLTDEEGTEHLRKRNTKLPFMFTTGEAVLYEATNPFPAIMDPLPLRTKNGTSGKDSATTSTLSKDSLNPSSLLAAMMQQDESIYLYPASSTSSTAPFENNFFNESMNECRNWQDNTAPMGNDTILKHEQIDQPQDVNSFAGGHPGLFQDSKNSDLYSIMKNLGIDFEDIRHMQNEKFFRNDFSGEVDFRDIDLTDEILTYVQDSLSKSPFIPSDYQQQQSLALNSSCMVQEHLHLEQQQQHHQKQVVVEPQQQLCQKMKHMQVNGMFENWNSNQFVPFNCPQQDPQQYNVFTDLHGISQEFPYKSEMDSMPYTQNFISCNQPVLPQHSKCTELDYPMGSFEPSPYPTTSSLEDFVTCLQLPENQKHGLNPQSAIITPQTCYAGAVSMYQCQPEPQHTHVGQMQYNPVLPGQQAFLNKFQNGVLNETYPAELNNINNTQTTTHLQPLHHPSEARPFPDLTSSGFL
How it was run: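 Reporter mRNA levels, quantified by RT-PCR and fluorescent capillary electrophoresis, reflect endogenous AhR transcriptional activity in HepG2 cells carrying transfected cis-promoter reporter constructs. Readout at 24 h post-dose; gain or loss fitted against DMSO baseline.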

[7] = ATG_AP_1_CIS: Attagene CIS-FACTORIAL HepG2 Assay for human Activator Protein 1 (AP-1) (AID 2282931); settings: HepG2 Attagene cis-factorial AP-1 reporter mRNA; actives raise or lower the signal
How it was run: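 HepG2, transient cis-reporter transfection; 24 h; readout RT-PCR/CE fluorescence; DMSO baseline, gain and loss fitted.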

[8] = ATG_AP_2_CIS: Attagene CIS-FACTORIAL HepG2 Assay for human Activator Protein 2 (AP-2) (AID 2282932); settings: HepG2 AP-2 cis-reporter, Attagene transcription factor profiling; actives raise or lower the signal
How it was run: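 Endogenous transcription factor activity is reported through transfected multiplex reporter constructs in HepG2, after 24 h of compound exposure. Transcripts were quantified by RT-PCR and capillary electrophoresis of fluorescent fragments. Bidirectional fit against DMSO.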

[9] = ATG_BRE_CIS: Attagene CIS-FACTORIAL HepG2 Assay for human Bone Morphogenetic Protein (BMP) Response Element (BRE) (AID 2282933); settings: HepG2 BMP response element reporter, Attagene transcription factor profiling; actives raise or lower the signal
How it was run: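 Endogenous transcription factor activity read in transiently transfected HepG2 cells after 24 h chemical exposure. Bidirectional curve fitting against DMSO; readout is reporter transcript level by RT-PCR with capillary electrophoresis of labelled products.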

[10] = biological target: Transcription factor E2F1 (Homo sapiens) (UniProt Q01094); experiment: ATG_E2F_CIS: Attagene CIS-FACTORIAL HepG2 Assay for human E2F Transcription Factor 1 (AID 2282935); settings: HepG2 Attagene cis-reporter, E2F reporter RNA transcripts; actives raise or lower the signal
Transcription factor E2F1 (Homo sapiens), sequence (Q01094 whole entry, looked up): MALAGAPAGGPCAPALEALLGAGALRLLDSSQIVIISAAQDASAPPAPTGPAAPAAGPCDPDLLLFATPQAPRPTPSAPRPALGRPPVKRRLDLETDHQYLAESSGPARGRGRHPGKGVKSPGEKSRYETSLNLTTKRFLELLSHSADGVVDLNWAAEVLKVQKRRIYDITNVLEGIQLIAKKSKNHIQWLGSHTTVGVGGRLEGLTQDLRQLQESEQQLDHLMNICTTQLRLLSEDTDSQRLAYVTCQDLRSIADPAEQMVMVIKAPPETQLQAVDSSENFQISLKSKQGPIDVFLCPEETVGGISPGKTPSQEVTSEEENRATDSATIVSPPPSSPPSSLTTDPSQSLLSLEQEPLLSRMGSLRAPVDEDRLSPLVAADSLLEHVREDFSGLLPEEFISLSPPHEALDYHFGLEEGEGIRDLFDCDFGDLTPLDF
How it was run: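 Gain or loss of reporter transcript, fitted against DMSO, reflects E2F1-driven transcription. Transiently transfected HepG2 dosed 24 h before RNA isolation. Quantified by fluorescent RT-PCR products separated by capillary electrophoresis.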

[11] = ATG_E_Box_CIS: Attagene CIS-FACTORIAL HepG2 Assay for human Enhancer Box (E-box) (AID 2282936); settings: HepG2 E-box cis-reporter transcription, actives raise or lower the signal
How it was run: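 E-box-driven reporter transcripts measured in transiently transfected HepG2 after 24 h exposure: RNA reverse-transcribed, PCR-amplified, fluorescently labelled, digested and resolved by capillary electrophoresis. Gain or loss relative to DMSO.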

[12] = ATG_M_61_CIS: Attagene CIS-FACTORIAL HepG2 Assay for M61 Transcription Factor (Internal Marker) (AID 2282937); settings: HepG2 Attagene CIS-FACTORIAL M61 internal marker reporter; actives raise or lower the signal
How it was run: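 Transfect HepG2 with MRTUs; dose 24 h; isolate RNA; reverse-transcribe with DNase I treatment; PCR-amplify, FAM-label and cut with HpaI for 2 h at 37 C; resolve by CE. Bidirectional fitting against DMSO.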

[13] = ATG_EGR_CIS: Attagene CIS-FACTORIAL HepG2 Assay for human Early Growth Response 1 (EGR1) (AID 2282938); settings: HepG2 Attagene CIS-FACTORIAL EGR reporter mRNA; actives raise or lower the signal
How it was run: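 After a 24 h treatment of transiently transfected HepG2 cells, total RNA was reverse-transcribed and reporter sequences PCR-amplified, labelled and run on capillary electrophoresis. Reporters sit under cis-regulatory promoters sensing endogenous factors.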

[14] = ATG_M_19_CIS: Attagene CIS-FACTORIAL HepG2 Assay for M19 Transcription Factor (Internal Marker) (AID 2282939); settings: HepG2 Attagene CIS-FACTORIAL M19 internal marker reporter; actives raise or lower the signal
How it was run: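 Internal marker readout, fitted in both directions against DMSO, from HepG2 cells carrying transfected cis-element reporter constructs; RT-PCR and capillary electrophoresis of reporter mRNA after 24 h exposure.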

[15] = ATG_ERE_CIS: Attagene CIS-FACTORIAL HepG2 Assay for Estrogen Response Element (ERE) (AID 2282940); settings: HepG2 ERE cis-reporter, Attagene RNA transcript; actives raise or lower the signal
How it was run: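 After 24 h compound treatment, RNA from transfected HepG2 cells was reverse-transcribed, reporter cDNA PCR-amplified, FAM-labelled, HpaI-cut and resolved by capillary electrophoresis. ERE-driven cis reporter transcripts reflect endogenous factors; gain or loss scored against DMSO.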

[16] = ATG_Ets_CIS: Attagene CIS-FACTORIAL HepG2 Assay for human Erythroblast Transformation Specific (ETS) (AID 2282941); settings: HepG2 ETS cis-reporter transcription, actives raise or lower the signal
How it was run: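 Multiplexed reporter transcript profiling: HepG2, 24 h treatment, total RNA to cDNA, PCR, 6-FAM labelling, HpaI cut, capillary electrophoresis. Gain- or loss-of-signal fitted against DMSO.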

[17] = biological target: Hepatocyte nuclear factor 3-beta (Homo sapiens) (UniProt Q9Y261); experiment: ATG_FoxA2_CIS: Attagene CIS-FACTORIAL HepG2 Assay for human Forkhead box A2 (FOXA2) (AID 2282942); settings: HepG2 cis-reporter transcription factor activity, 24 h; actives raise or lower the signal
Hepatocyte nuclear factor 3-beta (Homo sapiens), sequence (Q9Y261 whole entry, looked up): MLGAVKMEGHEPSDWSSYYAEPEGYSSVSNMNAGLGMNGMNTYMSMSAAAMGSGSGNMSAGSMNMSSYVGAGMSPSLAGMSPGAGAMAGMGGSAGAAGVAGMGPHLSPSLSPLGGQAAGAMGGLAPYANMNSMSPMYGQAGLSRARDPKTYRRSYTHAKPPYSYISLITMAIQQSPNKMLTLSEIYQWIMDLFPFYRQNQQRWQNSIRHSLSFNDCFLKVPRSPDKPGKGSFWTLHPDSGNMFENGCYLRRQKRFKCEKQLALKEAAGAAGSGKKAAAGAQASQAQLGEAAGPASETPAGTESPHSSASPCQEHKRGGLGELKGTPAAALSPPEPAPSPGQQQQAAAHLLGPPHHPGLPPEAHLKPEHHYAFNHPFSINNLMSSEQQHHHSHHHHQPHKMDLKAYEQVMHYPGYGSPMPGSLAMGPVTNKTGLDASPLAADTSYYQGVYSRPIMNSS
How it was run: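 24 h dosing of HepG2 bearing cis-reporter constructs; mRNA readout by RT-PCR/CE fluorescence; bidirectional fit, DMSO baseline.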

[18] = ATG_FoxO_CIS: Attagene CIS-FACTORIAL HepG2 Assay for human Forkhead box O (FoxO) (AID 2282943); settings: HepG2 Attagene cis-reporter, FoxO element, mRNA; actives raise or lower the signal
How it was run: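 Endogenous transcription factor activity read from multiplexed cis-promoter reporter transcripts in transiently transfected HepG2, 24 h after dosing. Reporter RNA measured via RT-PCR plus capillary electrophoresis of FAM-labeled products; gain or loss relative to DMSO.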

[19] = ATG_GATA_CIS: Attagene CIS-FACTORIAL HepG2 Assay for human GATA Binding Protein (AID 2282944); settings: HepG2 GATA cis-element reporter, Attagene multiplex mRNA; actives raise or lower the signal
How it was run: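 Reporter transcripts from a GATA cis-regulated unit, among multiplexed reporters in transfected HepG2 cells, were measured by RT-PCR with capillary electrophoresis after 24 h dosing. Induction or loss scored relative to DMSO.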

[20] = biological target: Retinoic acid receptor alpha (Homo sapiens) (UniProt P10276); experiment: ATG_DR5_RAR_CIS: Attagene CIS-FACTORIAL HepG2 Assay for human Retinoic Acid Receptor Alpha (RARE), DR5 submotif (AID 2282934); settings: HepG2 Attagene cis-factorial RARE DR5 reporter, mRNA; actives raise or lower the signal;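 on AC50: reporter responds to endogenous RAR alpha beta and gamma in HepG2 not RARA alone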
Retinoic acid receptor alpha (Homo sapiens), sequence (P10276 whole entry, looked up): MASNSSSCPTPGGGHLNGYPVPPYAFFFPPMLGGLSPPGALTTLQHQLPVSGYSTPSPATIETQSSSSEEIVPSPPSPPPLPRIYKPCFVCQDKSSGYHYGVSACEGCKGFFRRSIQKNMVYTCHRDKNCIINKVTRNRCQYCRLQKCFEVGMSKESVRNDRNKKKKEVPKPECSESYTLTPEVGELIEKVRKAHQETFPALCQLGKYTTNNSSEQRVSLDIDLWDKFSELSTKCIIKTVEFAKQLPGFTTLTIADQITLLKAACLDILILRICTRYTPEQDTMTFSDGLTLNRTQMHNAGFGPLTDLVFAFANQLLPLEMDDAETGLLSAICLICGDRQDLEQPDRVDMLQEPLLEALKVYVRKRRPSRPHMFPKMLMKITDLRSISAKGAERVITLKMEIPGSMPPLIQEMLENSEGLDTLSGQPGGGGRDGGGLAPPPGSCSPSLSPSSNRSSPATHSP
How it was run: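 Reporter transcripts from a DR5-regulated unit, measured via RT-PCR plus capillary electrophoresis, reflect endogenous RAR activity in transiently transfected human HepG2 liver cells. Exposure lasted 24 h; gain or loss of signal scored against DMSO.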

Oc1ccccc1-c1ccccc1
outcome [1]: inactive
AC50 [2]: 148 µM (active)
outcome [2]: inactive
outcome [3]: inactive
AC50 [4]: 56.6 µM (active)
outcome [4]: inactive
AC50 [5]: 80.3 µM (active) and 64 µM (active)
AC50 [6]: 40.5 µM (active)
outcome [6]: inactive
AC50 [7]: 88.3 µM (active)
outcome [7]: inactive
outcome [8]: inactive
AC50 [9]: 71.7 µM (active) and 150 µM (active)
outcome [10]: inactive
outcome [11]: inactive
outcome [12]: inactive
AC50 [13]: 62.4 µM (active)
outcome [13]: inactive
outcome [14]: inactive
AC50 [15]: 13.1 µM (active)
outcome [15]: inactive
outcome [16]: inactive
outcome [17]: inactive
outcome [18]: inactive
outcome [19]: inactive

O=C(O)c1nc(Cl)ccc1Cl
outcome [1]: inactive
outcome [2]: inactive
outcome [3]: inactive
outcome [4]: inactive
outcome [5]: inactive
AC50 [6]: 50 µM (active)
outcome [6]: inactive
outcome [7]: inactive
outcome [8]: inactive
outcome [9]: inactive
outcome [10]: inactive
outcome [11]: inactive
outcome [12]: inactive
outcome [13]: inactive
outcome [14]: inactive
outcome [15]: inactive
outcome [16]: inactive
outcome [17]: inactive
outcome [18]: inactive
outcome [19]: inactive

CO/C=C(/C(=O)OC)c1ccccc1Oc1cc(Oc2ccccc2C#N)ncn1
outcome [1]: inactive
AC50 [2]: 21 µM (active)
outcome [2]: inactive
AC50 [3]: 7.46 µM (active)
outcome [3]: inactive
outcome [4]: inactive
AC50 [5]: 41.8 µM (active) and 26.2 µM (active) and 52.9 µM (active)
outcome [5]: inactive
AC50 [6]: 106 µM (active) and 122 µM (active)
outcome [6]: inactive
AC50 [7]: 9.92 µM (active)
outcome [7]: inactive
outcome [8]: inactive
outcome [9]: inactive
outcome [20]: inactive
outcome [10]: inactive
outcome [11]: inactive
outcome [12]: inactive
AC50 [13]: 11.7 µM (active) and 13.8 µM (active)
outcome [13]: inactive
outcome [14]: inactive
outcome [15]: inactive
outcome [16]: inactive
outcome [17]: inactive
outcome [18]: inactive
outcome [19]: inactive

N#Cc1nn(-c2c(Cl)cc(C(F)(F)F)cc2Cl)c(N)c1S(=O)C(F)(F)F (centres undefined)
outcome [1]: inactive
AC50 [2]: 17.5 µM (active)
outcome [2]: inactive
AC50 [3]: 18.1 µM (active)
outcome [3]: inactive
outcome [4]: inactive
AC50 [5]: 50.5 µM (active)
outcome [5]: inactive
outcome [6]: inactive
AC50 [7]: 9.67 µM (active)
outcome [7]: inactive
outcome [8]: inactive
AC50 [9]: 24.8 µM (active)
outcome [9]: inactive
AC50 [20]: 7.78 µM (active)
outcome [20]: inactive
outcome [10]: inactive
AC50 [11]: 29 µM (active)
outcome [11]: inactive
outcome [12]: inactive
AC50 [13]: 35.8 µM (active)
outcome [13]: inactive
outcome [14]: inactive
outcome [15]: inactive
outcome [16]: inactive
outcome [17]: inactive
outcome [18]: inactive
outcome [19]: inactive

— PubChem BioAssay (EPA / NIEHS)
